In ChEMBL document CHEMBL3433997, “St. Jude Leishmania screening dataset” (2016):

How the values were obtained:
Format in all cases: functional
[1] = biological target: Solute carrier family 2, facilitated glucose transporter member 1 (Homo sapiens) (UniProt P11166); experiment: ST_JUDE_LEISH: Cytotoxicity at 2uM final concentration against transgenic Leishmania Mexicana promastigotes LmGLUT1 that are glucose transport deficient and complemented with the human glucose transporter GLUT1. Activity is measured by DNA content using SYBR green in vitro
[2] = biological target: Hexose transporter 1 (Plasmodium falciparum) (UniProt O97467); experiment: ST_JUDE_LEISH: Cytotoxicity at 2uM final concentration against transgenic Leishmania Mexicana promastigotes LmPfHT that are glucose transport deficient and complemented with the Plasmodium falciparum hexose transporter. Activity is measured by DNA content using SYBR green in vitro
[3] = biological target: Glucose transporter (Leishmania mexicana) (UniProt O61059); experiment: ST_JUDE_LEISH: Cytotoxicity at 2uM final concentration against transgenic Leishmania Mexicana promastigotes LmGT2 that are glucose transport deficient and complemented with the L. Mexicana glucose transporter 2. Activity is measured by DNA content using SYBR green in vitro

Solute carrier family 2, facilitated glucose transporter member 1 (Homo sapiens), sequence (P11166 whole entry): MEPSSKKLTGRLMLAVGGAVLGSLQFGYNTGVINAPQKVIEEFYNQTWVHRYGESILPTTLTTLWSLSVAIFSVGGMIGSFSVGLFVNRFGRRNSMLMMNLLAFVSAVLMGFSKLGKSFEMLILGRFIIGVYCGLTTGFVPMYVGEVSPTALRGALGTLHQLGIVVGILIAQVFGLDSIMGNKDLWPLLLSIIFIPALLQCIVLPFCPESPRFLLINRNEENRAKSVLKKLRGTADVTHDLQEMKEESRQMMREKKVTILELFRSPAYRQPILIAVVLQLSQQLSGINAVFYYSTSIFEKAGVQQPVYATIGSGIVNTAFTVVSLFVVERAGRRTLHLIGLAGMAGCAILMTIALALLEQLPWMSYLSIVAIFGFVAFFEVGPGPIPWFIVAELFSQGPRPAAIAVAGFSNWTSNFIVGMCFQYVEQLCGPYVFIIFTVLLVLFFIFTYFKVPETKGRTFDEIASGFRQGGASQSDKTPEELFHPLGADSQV

SMILES	inhibition [1]	inhibition [2]	inhibition [3]
CCC1(C)N=C(N)N=C(N)N1c1ccccc1 (stereo not drawn)	-3.49%	0%	-3.1%
O=C(Nc1cccc(CN2CCCN(Cc3ccsc3)CC2)c1)c1ccc(Cl)c(Cl)c1	4.04%	2.57%	-2.87%
COc1ccc(C(=O)N[C@@H](CC(C)C)C(=O)N[C@H](/C=N/NC(=O)c2ccccc2)CCc2ccccc2)cc1OCCN1CCOCC1	-0.43%	3.34%	6.8%
O=C(/C=C/c1ccc(C(F)(F)F)cc1)NCCCCCN1CCC(c2c[nH]c3ccccc23)CC1	-1.24%	-1.37%	0%
Clc1cccc(Nc2ccc3c(N4CCCCC4)ncnc3n2)c1	12%	10.8%	4.28%
Cc1cc(CN2CC[C@H](NC(=O)c3ccc(Cl)c(Cl)c3)C2)ccc1OC1CCN(C)C1 (stereo partly drawn)	-0.24%	0.72%	-0.09%
Cc1ccccc1C1CCN(C2CCC(NC(=O)/C=C/c3ccc(C(F)(F)F)cc3F)CC2)CC1 (stereo not drawn)	1.85%	0.43%	0.34%
COC(=O)c1ccc2nc(-c3cc(OC)c(O)c(C(=O)NC4CCN(Cc5ccccc5)CC4)c3)[nH]c2c1	8.4%	5.32%	7.01%
Cc1ccc(Nc2nc3cc(N(C)c4ccnc(Nc5cccc(CCS(C)(=O)=O)c5)n4)ccc3n2C)cc1	3.07%	7.25%	3.82%
COc1ccc(OCc2ccccn2)c(C2CCN(CCCCNC(=O)c3ccc(NC(=O)c4ccc(Cl)cc4)cc3)CC2)c1	1.01%	-4.32%	-2.76%
CNc1ccc(CNCc2cccc(-c3ccc(-c4nc5cc(C(F)(F)F)ccc5[nH]4)cc3)c2)cc1	-1.26%	1.48%	1.39%
CC(C)c1ccc(NC(=O)c2cccc(CN3CCCN(Cc4cccc(C#N)c4)CC3)c2)cc1	6.55%	6.93%	3.39%
CCOc1ccc2c(=NN=Cc3cc(OC)c(OC)c(OC)c3)cc(C)[nH]c2c1	2.5%	1.22%	-0.3%
O=C(c1ccc(Cl)c(Cl)c1)N1CCc2c([nH]c3ccccc23)C1CN1CCCC1 (stereo not drawn)	4.26%	5.06%	3.77%
Fc1cccc(COc2ccc(Nc3ncnc4ccc(-c5nnc(C(F)(F)F)o5)cc34)cc2Cl)c1	4.63%	4.57%	1.46%
Nc1c(Cl)cc(C(O)CNCCCCCCCCCc2ccccn2)cc1Cl (stereo not drawn)	0.94%	-0.21%	0.6%
O=C(Nc1cccc(-c2ccc(CN3CCC(O)CC3)cc2)c1)c1cccc(Cl)c1	3.01%	3.03%	2.17%
COc1ccc(NC(=O)CCNc2cc(C)nc(Nc3ccccc3)n2)cc1	5.84%	5.64%	5.8%
COc1ccc(-c2ccc(NC(=O)c3cccs3)cc2)cc1CN1CCCN(C)CC1	3.24%	3.15%	-1.12%
CN1CC=C(c2csc3ccc(NC(=O)Nc4ccc(-c5ccncc5)c5ccccc45)cc23)CC1	3.83%	3.39%	-1.21%
O=C(Nc1cccc(C(F)(F)F)c1)c1ccc(S(=O)(=O)NCC2CCN(CC3CCCCC3)CC2)cc1	3.47%	2%	3.8%
CS(=O)(=O)CCN(CCS(C)(=O)=O)Cc1ccc(-c2ccc3ncnc(Nc4ccc(OCc5cccc(F)c5)c(Cl)c4)c3c2)o1	2%	2.02%	2.35%
N#Cc1cccc(CN2CCCN(c3ccc(NC(=O)c4cccs4)cc3)CC2)c1	4.81%	4.44%	4.34%
COc1ccc(NC2=C(c3ccccc3)C(=O)c3ccccc32)cn1	7.83%	4.66%	3.49%

SMILES	inhibition [1]	inhibition [2]	inhibition [3]
CC(C)c1ccc(S(=O)(=O)Nc2cccc(CCN3CCC(N4CCCCC4)CC3)c2)cc1	38%	4.08%	1.03%
O=C(NC1CC1)c1ccc(N2CCCC(COc3ccccc3F)C2)nc1 (stereo not drawn)	2.73%	1.75%	2.62%
COc1ccc2nccc([C@@H](O)CN3CCC(NCc4ccc5c(c4)NC(=O)CS5)CC3)c2n1	0.52%	2.86%	-3.81%
O=C(Nc1ccc(OC(F)(F)F)cc1)NC1CCN(c2ccnc3ccccc23)C1 (stereo not drawn)	3.08%	2.41%	3.12%
CN1CCC(C(=O)N(Cc2ccc(-c3ccc(CNCCc4ccc(S(C)(=O)=O)cc4)cn3)cc2)Cc2ccc3c(c2)OCO3)CC1	2.03%	0.87%	3.77%
CNC(=O)c1ccccc1Nc1nc(Nc2cccc(CS(C)(=O)=O)c2)ncc1C	3.44%	11.9%	8.04%
Cc1cccc2nc(-c3cccc(-c4ccc(NC(=O)NCc5cccc(F)c5)cc4)c3)[nH]c12	-1.1%	1.21%	0.25%
COCCNC(=O)C(CNC(=O)c1ccc2c(c1)OCO2)NC(=O)c1ccc(-c2ccccc2)cc1 (stereo not drawn)	3.8%	0.37%	0.64%
Cc1ccccc1C1CCN(C2CCC(NC(=O)c3cc4cc(Cl)ccc4o3)CC2)CC1 (stereo not drawn)	1.84%	1.17%	3.04%
COC(=O)c1cccc(CNCc2cccc(-c3cccc(-c4nc5cc(F)ccc5[nH]4)c3)c2)c1	5.23%	5.92%	4.97%
CCOc1c(Br)cc(C)cc1CNCCCNc1nc2ccccc2[nH]1	1.35%	-0.49%	1.33%
CCCC[C@H](NC(=O)O[C@H](COc1ccc(OCc2ccccc2)cc1)C(C)(C)C)C(=O)C(=O)Nc1cc[nH]n1	3.68%	3.22%	1.64%
CCCCCCCNC(=O)NCC1CCCN(CCCCCNC(=O)/C=C/c2ccc(Cl)c(Cl)c2)C1 (stereo not drawn)	1.71%	4.27%	2.15%
COc1cc(NCC(C)CNCc2cn(Cc3ccccc3)c3ccccc23)nc2ccccc12 (stereo not drawn)	3.78%	6.19%	6.44%
Fc1ccc(Nc2nnc(CNC3CCN(Cc4ccc(Cl)c(Cl)c4)CC3)[nH]2)cc1	2.85%	0.21%	-0.83%
CNC(=O)c1cnc(Nc2ccc(OCC(O)CN(C)C)cc2)nc1Nc1cccc([N+](=O)[O-])c1 (stereo not drawn)	3.44%	3.59%	3.56%
O=[N+]([O-])c1ccc2ncnc(Nc3ccc(F)c(Cl)c3)c2c1	2.27%	0.68%	2.32%
Cc1nc(N)nc(N)c1-c1ccc(Br)cc1	9.9%	8.21%	7.53%
O=C(Cc1ccc(NC(=O)c2ccc(O)c(-c3ccc(Cl)c(Cl)c3)c2)cc1)NCCN1CCOCC1	-2.69%	-1.17%	-1.61%
N=C(N)NN=CC(=O)Nc1ccc(Br)cc1	-1.7%	-4.24%	-1.29%
COCn1ccc2c3c(N)nc(N)nc3ccc21	0.07%	6.21%	2.32%
CC(=O)c1cccc2[nH]c(C(=O)NC3CCC(CCN4CCc5ccc(C#N)cc5C4)CC3)cc12 (stereo not drawn)	4.5%	4.09%	2.51%
CN(C)CCC(O)(c1ccc(Br)cc1)c1cccnc1 (stereo not drawn)	3.13%	2.98%	0.51%
Cc1cc2c3c(N)nc(N)nc3ccc2n1C(C)C	75.6%	79.8%	67.2%

SMILES	inhibition [1]	inhibition [2]	inhibition [3]
O=C(NCCCCN1CCC(c2ccc3c(c2O)CCCC3)CC1)c1ccc(-c2ccc(Cl)cc2)cc1	1.35%	1.06%	2.37%
CC(CN(C)C)C(=O)Nc1ccc(-c2ccc(-c3nc4cc(F)ccc4[nH]3)cc2)cc1 (stereo not drawn)	5.33%	1.98%	2.85%
O=C(Nc1ccc(N2CCCCC2)c(Cl)c1)c1nc[nH]n1	2.18%	-0.39%	1.65%
COc1ccc(S(=O)(=O)N2CCOCC2)cc1NC(=O)c1cc2ccccc2o1	2.09%	3.19%	1.69%
Cn1nc(-c2ccccc2F)c2cc(C(=O)NC3CCN(Cc4ccccc4)CC3)sc21	-0.18%	-1.6%	-1.7%
CCSc1nc2sc3c(c2c(=O)n1-c1ccccc1)CCN(C)C3	0.1%	0.76%	-0.96%
Cc1ccc(CNC(=O)[C@H](Cc2ccccc2)Nc2ccnc(NCC3CCCCC3)n2)cc1	7.85%	4.83%	3.01%
O=C(NC1CCC(CCN2Cc3ccc(Br)cc3C2)CC1)c1cccc(-c2cccnc2)c1 (stereo not drawn)	3.16%	4.93%	-1.16%
O=C(Cn1c(CCc2cccc(F)c2F)nc(=O)c2ccccc21)N(Cc1ccc(-c2ccc(C(F)(F)F)cc2)cc1)C1CCN(C2CCSCC2)CC1	1.28%	-2.32%	3.92%
COC(=O)c1ccc(N2CCN(CCCCNC(=O)c3ccc(NC(=O)c4ccc(Cl)cc4)cc3)CC2)c(OC)c1	0.45%	1.46%	1.51%
Cc1ccc(C2(C)CC(C)(C)N(C(=O)COc3ccc4ccccc4c3)c3ccccc32)cc1 (stereo not drawn)	-1.77%	-1.69%	1.03%
Cc1noc(-c2ccc3c(c2)CCN(CCC2CCC(NC(=O)/C=C/c4ccc(F)cc4)CC2)CC3)n1 (stereo not drawn)	0.93%	-1.07%	-0.23%
CC(C)Oc1cc2c(cc1NS(=O)(=O)c1ccc(-c3cccs3)cc1)CCN(C)CC2	5.11%	2.07%	1.94%
Cc1c(C(=O)NCc2ccncc2)sc2nc(-c3cccc([N+](=O)[O-])c3)cn12	0.53%	-1.39%	-3.15%
CCCCCCCN1CC[C@@H](CCCc2ccnc3ccc(OCCCCNC(N)=O)cc23)[C@@H](CC)C1	2.24%	4.54%	2.79%
Cc1cc(NC(=O)Nc2ccc(Cl)cc2F)c2ccccc2n1	3.45%	4.56%	1.56%
COc1ccc(C=Cc2cc(=N)c3ccccc3[nH]2)cc1Br	1.57%	2.29%	1.29%
CC(C)Oc1cc2c(cc1NS(=O)(=O)c1ccc(-c3ccc(Cl)cc3)cc1)CCN(C)CC2	2.55%	7.31%	4.31%
COc1ccc(C2CCN(C#N)C2)cc1OC1CCCC1 (stereo not drawn)	17%	17.2%	11.1%
COc1cc(Cc2cnc3nc(N)nc(N)c3c2C)cc(OC)c1OC	1.29%	1.49%	1.69%
COc1ccc(Nc2nccc(N3CCC(NC(=O)Nc4cccc(OC)c4)C3)n2)cc1 (stereo not drawn)	0.29%	0.74%	0.51%
COc1cccc(C(=O)NC(c2ccc(Cl)cc2Cl)c2cc(Cl)c3cccnc3c2O)c1 (stereo not drawn)	0.8%	-0.13%	1.53%
COc1ccc2c(c1C1CCN(CCCCNC(=O)c3ccc(-c4ccc(Cl)cn4)cc3)CC1)CCCC2	2.21%	2.74%	3.95%
